The values below come from PubChem BioAssay (NCI).

What all share (test): NCI-60 one-dose screen, 48 h (100 = growth as untreated, 0 = no growth, -100 = all killed)
Common to all, as to conditions: 10 µM unless noted

Assay [1] relates to HCT-15 colon.
Assay [2] relates to HT29 colon.
The test system of assay [3] is SNB-75 CNS.
In assay [4] the test system is SNB-19 CNS.
Assay [5] has as its system U251 CNS.
Assay [6] deals with PC-3 prostate.
In assay [7] the test system is SK-MEL-5 melanoma.
Assay [8] relates to UACC-62 melanoma.
Assay [9] deals with LOX IMVI melanoma.
Assay [10] relates to SK-MEL-28 melanoma.

About 83,000 compounds went through this panel and 20% of them were active in at least one assay; those are over-represented in the sample as a whole.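 For each line, cells grew in 96-well plates with the test compound present at a single concentration for 48 hours.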 A number with no mark means an inactive call. The source made the active and inactive calls. Rule for the calls: active = growth percent below 10; inactive = the rest.

Regarding `COC(=O)[C@H](C[C@H](Cc1ccccc1)NC(=O)c1csc([C@@H](C[C@H](C(C)C)N(C)C(=O)[C@@H](NC(=O)[C@H]2CCCCN2C)C(C)C)OC(C)=O)n1)NC(=O)OCc1ccccc1`, the growth in assay [1] was 13.6% [8.5 µM]; in [2] it was -2.9% [8.5 µM] (active); in assay [3], 22.7% [8.5 µM]; in [4], 16.3% [8.5 µM]; in [5], 14.6% [8.5 µM]; in assay [6], 32.4% [8.5 µM]. The growth in assay [7] is -13.3% [8.5 µM] (active); in assay [8], 23.8% [8.5 µM]; in assay [9], 13.8% [8.5 µM]; in assay [10], -69.7% [8.5 µM] (active).

With `O=[N+]([O-])c1cnc[nH]1`, the growth in assay [1] is 112%; in [2] it was 95.1%; in assay [3] it was 93.1%; in assay [4], 104%; in assay [5], 99.6%; in assay [6] it was 96.5%. The growth was 106% in [7], 96.3% in assay [8], 97.8% in assay [9] and 114% in assay [10].

Regarding `N#CC1(c2ccccc2)CCN(Cc2ccccc2)CC1`, the growth in assay [1] is 94.1%; in assay [2], 101%; in [3] it was 121%; in assay [4], 114%; in assay [5], 107%; in assay [6] it was 84.2%. For the same molecule, the growth in [7] was 102%; in assay [8], 110%; in assay [9], 102%; in assay [10], 122%.

In the case of `C=CC[n+]1ccc(-c2cc[n+](CC=C)cc2)cc1`, the growth in [1] was 96.4%; in assay [2], 29.1%; in [3], 92.5%; in assay [4], 111%; in assay [5] it was 89.4%; in assay [6] it was 90.9%. Further, the growth was 71.4% in assay [7], 110% in assay [8], 101% in assay [9] and 102% in assay [10].

Turning to `COC(=O)C12CC(NC(=O)c3csc([C@@H](C[C@H](C(C)C)N(C)C(=O)[C@@H](NC(=O)[C@H]4CCCCN4C)C(C)C)OC(C)=O)n3)(C1)C2`, the growth in assay [1] was 5.8% (active); in assay [2], 2.39% (active); in [3] it was 47%; in assay [4], 29.1%; in assay [5], 20.7%; in assay [6], 23%. Besides, the growth is -38.8% (active) in [7], 37.2% in assay [8], 22.2% in [9] and 62.4% in assay [10].

`COC(=O)[C@@H](C)C[C@H](Cc1ccccc1)NC(=O)c1csc([C@@H](C[C@H](C(C)C)N(C)C(=O)[C@H](C)NC(=O)[C@H]2CCCN2C)OC(C)=O)n1`: the growth was 57.7% in [1]; 11.5% in [2]; 30.7% in assay [3]; 51% in [4]; 24.8% in [5]; 36.4% in assay [6]. Also, the growth in assay [7] was 22.3%; in assay [8], 45.6%; in assay [9], 38.4%; in assay [10], 70.1%.

On to `O=C(CCCC1CCCCC1)OCC(Cl)(Cl)Cl`, for which the growth in assay [1] was 108%; in assay [2], 103%; in [3] it was 101%; in [4], 106%; in assay [5], 97%; in assay [6], 91.4%. Besides, the growth was 107% in assay [7], 98.9% in assay [8], 101% in [9] and 113% in assay [10].

As to `Cc1c(O)c(CN(CCCl)CCCl)cc(CN(CCCl)CCCl)c1O`, the growth is 82.7% in assay [1]; 70.8% in [2]; 78.9% in assay [3]; 99.7% in [4]; 81.6% in assay [5]; 65.8% in assay [6]. Further, the growth in assay [7] is 91.7%; in assay [8], 89.1%; in assay [9], 77.4%; in assay [10], 102%.

As to `CCN1C(=O)C(=C/C=C/c2ccccc2)C(=O)N(CC)C1=O`, the growth was 62.6% in [1]; 66% in [2]; 96.8% in [3]; 69.9% in [4]; 54.9% in assay [5]; 61.7% in assay [6]. Moreover, the growth in assay [7] was 89.8%; in assay [8] it was 79%; in assay [9], 17%; in assay [10] it was 104%.

As to `CC(=O)OC1CCC2C3CCC4=C/C(=N/OC(=O)c5ccc(N(CCCl)CCCl)cc5)CCC4(C)C3CC(C)C12` (stereo not given), the growth in assay [1] is 71.6%; in assay [2] it was 46.8%; in assay [3], 70.5%; in assay [4], 62.9%; in [5], 59.3%; in assay [6] it was 77.1%. The growth is 67.5% in assay [7], 72.5% in assay [8], 15.5% in assay [9] and 108% in assay [10].

`O=C1OCC2=C1C(c1ccccc1)c1cc3c(cc1N2)OCO3` (stereo not given): the growth in assay [1] was 10.9%; in assay [2], 4.87% (active); in assay [3] it was 45.9%; in [4] it was 36.2%; in assay [5], 9.54% (active); in [6], 25.9%. Further, the growth was -39.6% (active) in [7], 31% in assay [8], 26.2% in [9] and 64.2% in assay [10].

Take `CC(=O)Oc1ccccc1C(=O)NCCC[Se]C#N`: the growth was -30.6% (active) in assay [1]; 91.1% in assay [2]; -35.1% (active) in assay [3]; -70.3% (active) in [4]; -62.1% (active) in [5]; 20.6% in [6]. Moreover, the growth in assay [7] was 35.4%; in assay [8], 71.3%; in [9] it was -49% (active); in [10], 7.94% (active).

As to `Clc1cccc(Cl)c1Cl`, the growth is 101% in [1]; 82.8% in assay [2]; 93.8% in assay [3]; 118% in assay [4]; 98.4% in [5]; 103% in assay [6]. The growth was 105% in [7], 99.8% in assay [8], 101% in assay [9] and 109% in assay [10].
